Reference: PubChem BioAssay AID652208 (Broad Institute, 2013)
Measured potencies and affinities stand elsewhere. Unmarked numbers belong to inactive results.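 The calls were made as follows: active = Loss of cell signal with fitted half-effect dose at or below twice the top valid tested dose; inconclusive = Poor fit, or flat fit from -70 to -30 percent; inactive = Half-effect above limit, rising signal, or flat within 30 percent.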

test: HEK293T cell cytotoxicity, dose response, cytotoxicity control for HIV Vif inhibitor project, cherry-picks (AID 652208); conditions: HEK293T viability, CellTiter-Glo luminescence, 24 h; series mostly up to 26 µM; activity change, negative = cytotoxicity: at the top concentration;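 also: 0% = median neutral control wells and -100% = median staurosporine control wells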

SMILES | activity change, negative = cytotoxicity [%]
COc1ccc(-c2csc(-c3cccnc3)n2)cc1C | -6.7
N#Cc1c2ccc(OCC(N)=O)cc2n2ccccc12 | -2.27
COCCN(C(=O)COC(=O)Cc1ccc(Cl)cc1)c1c(N)n(Cc2ccccc2)c(=O)[nH]c1=O | -2.42
COc1cccc(-c2cc(NC=O)c3ncc(-c4cc(OC)c(OC)c(OC)c4)n3c2)c1 | -12.9
CN(C)c1ccc(/C=C2\SC(=O)N(CCc3nnc(N)s3)C2=O)cc1 | -1.54
COc1ccc(CN(C(=O)Cn2nnc(-c3ccc(C)o3)n2)C(C(=O)NCC2CCCO2)c2ccco2)cc1 (stereo not drawn) | -8.44
O=C(CCc1ccccc1)Nc1ccccc1 | 5.54
CN1CCN(C(=S)c2ccc(OCC(=O)Nc3cccc(C(F)(F)F)c3)cc2)CC1 | -12.2
O=C1/C(=C/c2ccc(N3CCCC3)cc2)NC(=S)N1C1CC1 | 3.52
N#Cc1c(-c2ccccc2)cc(C2CC2)nc1SCC(=O)c1cccs1 | 2.29
COc1ccccc1CNC(=O)CSC1=NCCS1 | 1.93
O=C(NNC(=O)c1cc2ccccc2oc1=O)c1ccccc1 | 6.51
Cc1ccc(Nc2nc(N)nc(CSc3nnc(-c4ccncc4)o3)n2)cc1 | -4.38
COc1ccc(CN(CC(=O)NC2CCCC2)C(=O)CN2C(=O)COc3ccccc32)cc1 | 3.38
COc1ccc(-c2cc(C(F)(F)F)n3nc(C(=O)NCc4ccco4)c(Cl)c3n2)cc1 | -23.3
O=C(c1cc(COc2cccc3cccnc23)on1)N1CCC[C@H]1CO | 15.7
COc1ccc2cc(CCNS(=O)(=O)c3ccc(NC(C)=O)cc3)c(=O)[nH]c2c1 | -0.974
COc1ccc(CNC(=O)CN2C(=O)NC(c3ccccc3)(c3ccccc3)C2=O)cc1 | -6.23
CC(C)C(NC(=O)c1ccccc1NC(=O)C(C)(C)C)C(=O)N1CCOCC1 (stereo not drawn) | 5

SMILES | activity change, negative = cytotoxicity [%]
COc1ccc(-c2ccc3c(N)c(C(=O)c4ccc(OC)c(OC)c4)sc3n2)cc1 | -18.1
Cc1cc(NC(=O)CSc2nc3ccccc3c(=O)n2-c2ccccc2)no1 | 1.64
O=c1sc(N2CCN(c3ccc(F)cc3)CC2)nc2ccsc12 | -4.85
CC(O)CN(C)CC/C=C1/c2ccccc2CSc2ccccc21 (stereo not drawn) | 2.18
CC(C)(C)NC(=O)NC(=O)COc1ccccn1 | 5.18
CNC(=O)COc1ccccc1C(=O)Nc1ccc2c(c1)oc1ccccc12 | -10.8
CN1CCc2c(sc(NC(=O)c3cc(Cl)sc3Cl)c2C(N)=O)C1 | -10.7
O=C(Nc1ccnc(-c2cccnc2)n1)c1cccs1 | -0.234
CCOc1ccc(C(=O)c2cc([N+](=O)[O-])ccc2N2CCOCC2)cc1 | -13.8
COc1cc(NC(=O)c2ccc(C)cc2C)ccc1NC(=O)c1cccs1 | -17.1
OC(CNCc1ccccc1Cl)COc1ccc(F)cc1 (stereo not drawn) | -10.6
NCCCC[C@H](N[C@@H](CCc1ccccc1)C(=O)O)C(=O)N1CCC[C@H]1C(=O)O | 2.25
COc1ccc(OC)c(NC(=O)c2cc3ccccc3cc2OC)c1 | -7.06
CCOc1ccc(Nc2nc3c(C)cccc3cc2C#N)cc1 | -0.828
CCOc1ccc(C(C)=O)cc1COC(=O)c1cc([N+](=O)[O-])ccc1N1CCOCC1 | -20.4
O=C(CCCn1c(=S)[nH]c2ccccc2c1=O)N1CCN(c2cccc(Cl)c2)CC1 | -17.7
Cc1nc(-c2ccc(O)c(O)c2)cs1 | -6.88
COc1ccc(CCNc2nnc(Sc3nnnn3-c3ccccc3)s2)cc1OC | -3.09
COc1cc(/C=C/C(=O)O)ccc1S(=O)(=O)N1CCCc2ccccc21 | 3.17
